Hit rate of the full screen: of about 5,500 compounds, about 2,000 (36%) were called active. Inconclusive results (about 18%) are left out. The list shows a part of the results. Unmarked numbers belong to inactive results. Rule as the data show it: active = normalized growth mostly below about 0.91 (no sharp cut-off); inconclusive = no clear call, values can overlap the other calls; inactive = mostly above about 0.92.
Assay: chemical genetic growth profiling, strain panel (AID 1159580);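 also: tested at 20 µM; growth read once vehicle control cultures reached saturation at 30 °C; 1 = growth at the plate median or of vehicle wells; lower values mean less growth of the strain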
Conditions: S. cerevisiae deletion strains, growth OD

## O=C1c2ccc(O)c(O)c2C(=O)c2c(O)ccc(O)c21
Locus YAL021C, strain ccr4, stronger effect = lower value
  normalized growth: 0.241 (active)
Locus YAL026C, strain drs2, stronger effect = lower value
  normalized growth: 0.376 (active)
Locus YAL030W, strain snc1, stronger effect = lower value
  normalized growth: 0.69 (active)
Locus YBL061C, strain skt5, stronger effect = lower value
  normalized growth: 0.548 (active)
Locus YBR009C, strain hhf1, stronger effect = lower value
  normalized growth: 0.667 (active)
Locus YBR021W, strain FUR4, stronger effect = lower value
  normalized growth: 1.01
Locus YBR023C, strain chs3, stronger effect = lower value
  normalized growth: 0.479 (active)
Locus YBR171W, strain sec66, stronger effect = lower value
  normalized growth: 0.753 (active)
Locus YBR229C, strain ROT2, stronger effect = lower value
  normalized growth: 1.01
Locus YBR231C, strain swc5, stronger effect = lower value
  normalized growth: 0.479 (active)
Locus YBR279W, strain paf1, stronger effect = lower value
  normalized growth: 0.838 (active)
Locus YCL011C, strain gbp2, stronger effect = lower value
  normalized growth: 0.67 (active)
Locus YCL016C, strain dcc1, stronger effect = lower value
  normalized growth: 0.695 (active)
Locus YCL029C, strain bik1, stronger effect = lower value
  normalized growth: 1
Locus YCL069W, strain vba3, stronger effect = lower value
  normalized growth: 0.751 (active)
Locus YCR088W, strain abp1, stronger effect = lower value
  normalized growth: 0.781 (active)
Locus YDL005C, strain med2, stronger effect = lower value
  normalized growth: 0.879 (active)
Locus YDL035C, strain GPR1, stronger effect = lower value
  normalized growth: 1.03
Locus YDL040C, strain nat1, stronger effect = lower value
  normalized growth: 0.795 (active)
Locus YDL074C, strain BRE1, stronger effect = lower value
  normalized growth: 1
Locus YDL101C, strain DUN1, stronger effect = lower value
  normalized growth: 1.01
Locus YDL185W, strain tfp1, stronger effect = lower value
  normalized growth: 1.01
Locus YDL192W, strain arf1, stronger effect = lower value
  normalized growth: 0.99
Locus YDR001C, strain nth1, stronger effect = lower value
  normalized growth: 0.787 (active)
Locus YDR069C, strain doa4, stronger effect = lower value
  normalized growth: 0.399 (active)
Locus YDR101C, strain arx1, stronger effect = lower value
  normalized growth: 1.01
Locus YDR137W, strain rgp1, stronger effect = lower value
  normalized growth: 0.255 (active)
Locus YDR159W, strain sac3, stronger effect = lower value
  normalized growth: 0.789 (active)
Locus YDR162C, strain NBP2, stronger effect = lower value
  normalized growth: 1.03
Locus YDR195W, strain ref2
  normalized growth: 0.873
Locus YDR297W, strain sur2, stronger effect = lower value
  normalized growth: 0.697 (active)
Locus YDR318W, strain mcm21, stronger effect = lower value
  normalized growth: 0.992
Locus YDR334W, strain swr1, stronger effect = lower value
  normalized growth: 0.424 (active)
Locus YDR335W, strain msn5, stronger effect = lower value
  normalized growth: 0.737 (active)
Locus YDR388W, stronger effect = lower value
  normalized growth: 0.997
Locus YDR392W, strain spt3, stronger effect = lower value
  normalized growth: 0.567 (active)
Locus YDR502C, strain sam2, stronger effect = lower value
  normalized growth: 0.991
Locus YEL003W, strain gim4, stronger effect = lower value
  normalized growth: 0.675 (active)
Locus YEL037C, strain rad23, stronger effect = lower value
  normalized growth: 0.734 (active)
Locus YEL061C, strain CIN8 (second series), stronger effect = lower value
  normalized growth: 0.814 (active)
Locus YEL061C, strain CIN8, stronger effect = lower value
  normalized growth: 1
Locus YER015W, strain faa2, stronger effect = lower value
  normalized growth: 0.493 (active)
Locus YER016W, strain bim1, stronger effect = lower value
  normalized growth: 0.705 (active)
Locus YER110C, stronger effect = lower value
  normalized growth: 0.991
Locus YER111C, strain swi4, stronger effect = lower value
  normalized growth: 0.708 (active)
Locus YER155C, strain BEM2 (second series), stronger effect = lower value
  normalized growth: 0.696 (active)
Locus YER155C, strain BEM2, stronger effect = lower value
  normalized growth: 1
Locus YER167W, strain BCK2, stronger effect = lower value
  normalized growth: 1.02
Locus YFR010W, strain ubp6, stronger effect = lower value
  normalized growth: 0.539 (active)
Locus YGL078C, strain dbp3, stronger effect = lower value
  normalized growth: 0.982
Locus YGL086W, strain mad1, stronger effect = lower value
  normalized growth: 0.989
Locus YGL167C, strain pmr1, stronger effect = lower value
  normalized growth: 0.814 (active)
Locus YGL173C, strain kem1, stronger effect = lower value
  normalized growth: 0.286 (active)
Locus YGL227W, strain vid30, stronger effect = lower value
  normalized growth: 0.83 (active)
Locus YGL240W, strain doc1, stronger effect = lower value
  normalized growth: 0.667 (active)
Locus YGL248W, strain PDE1, stronger effect = lower value
  normalized growth: 1
Locus YGL253W, strain hxk2, stronger effect = lower value
  normalized growth: 0.638 (active)
Locus YGR078C, strain PAC10, stronger effect = lower value
  normalized growth: 1.01
Locus YGR135W, strain pre9, stronger effect = lower value
  normalized growth: 0.991
Locus YGR252W, strain gcn5, stronger effect = lower value
  normalized growth: 0.977
Locus YHR013C, strain ard1, stronger effect = lower value
  normalized growth: 0.953
Locus YHR027C, strain rpn1, stronger effect = lower value
  normalized growth: 0.401 (active)
Locus YHR030C, strain SLT2, stronger effect = lower value
  normalized growth: 1.01
Locus YHR079C, strain IRE1 (second series), stronger effect = lower value
  normalized growth: 0.991
Locus YHR094C, strain hxt1, stronger effect = lower value
  normalized growth: 0.995
Locus YHR129C, strain ARP1, stronger effect = lower value
  normalized growth: 1.01
Locus YHR142W, strain chs7, stronger effect = lower value
  normalized growth: 0.451 (active)
Locus YHR200W, strain rpn10, stronger effect = lower value
  normalized growth: 0.998
Locus YIL066C, strain RNR3, stronger effect = lower value
  normalized growth: 1.03
Locus YIL073C, strain SPO22, stronger effect = lower value
  normalized growth: 1.01
Locus YIL125W, strain kgd1, stronger effect = lower value
  normalized growth: 0.992
Locus YIR030C, strain dcg1, stronger effect = lower value
  normalized growth: 0.988
Locus YJL092W, strain hpr5, stronger effect = lower value
  normalized growth: 0.774 (active)
Locus YJL095W, strain BCK1 (second series), stronger effect = lower value
  normalized growth: 0.236 (active)
Locus YJL095W, strain BCK1, stronger effect = lower value
  normalized growth: 0.998
Locus YJL115W, strain asf1, stronger effect = lower value
  normalized growth: 0.816 (active)
Locus YJL129C, strain trk1, stronger effect = lower value
  normalized growth: 0.52 (active)
Locus YJL134W, strain LCB3, stronger effect = lower value
  normalized growth: 1.01
Locus YJL154C, strain vps35, stronger effect = lower value
  normalized growth: 0.782 (active)
Locus YJL164C, strain tpk1, stronger effect = lower value
  normalized growth: 0.545 (active)
Locus YJL166W, strain qcr8, stronger effect = lower value
  normalized growth: 0.596 (active)
Locus YJL168C, strain set2, stronger effect = lower value
  normalized growth: 0.988
Locus YJL187C, strain SWE1 (second series), stronger effect = lower value
  normalized growth: 1.01
Locus YJR043C, strain POL32, stronger effect = lower value
  normalized growth: 1.03
Locus YKL009W, strain mrt4, stronger effect = lower value
  normalized growth: 0.978
Locus YKL068W, stronger effect = lower value
  normalized growth: 0.992
Locus YKL085W, strain MDH1 (second series), stronger effect = lower value
  normalized growth: 0.99
Locus YKL085W, strain MDH1, stronger effect = lower value
  normalized growth: 0.99
Locus YKL160W, strain elf1, stronger effect = lower value
  normalized growth: 0.869 (active)
Locus YKL190W, strain CNB1, stronger effect = lower value
  normalized growth: 1.01
Locus YKR001C, strain vps1, stronger effect = lower value
  normalized growth: 0.985
Locus YKR026C, strain gcn3, stronger effect = lower value
  normalized growth: 0.81 (active)
Locus YKR091W, strain srl3, stronger effect = lower value
  normalized growth: 0.757 (active)
Locus YLL001W, strain dnm1, stronger effect = lower value
  normalized growth: 0.722 (active)
Locus YLL026W, stronger effect = lower value
  normalized growth: 0.758 (active)
Locus YLL041C, strain sdh2, stronger effect = lower value
  normalized growth: 0.765 (active)
Locus YLR027C, strain aat2, stronger effect = lower value
  normalized growth: 0.751 (active)
Locus YLR039C, strain RIC1, stronger effect = lower value
  normalized growth: 1.03
Locus YLR058C, strain SHM2, stronger effect = lower value
  normalized growth: 1.01
Locus YLR102C, strain apc9, stronger effect = lower value
  normalized growth: 0.991
Locus YLR221C, strain rsa3, stronger effect = lower value
  normalized growth: 0.668 (active)
Locus YLR258W, strain gsy2, stronger effect = lower value
  normalized growth: 0.685 (active)
Locus YLR262C, strain YPT6 (second series), stronger effect = lower value
  normalized growth: 0.185 (active)
Locus YLR262C, strain YPT6, stronger effect = lower value
  normalized growth: 1.09
Locus YLR268W, strain sec22, stronger effect = lower value
  normalized growth: 1.01
Locus YLR320W, strain mms22, stronger effect = lower value
  normalized growth: 0.515 (active)
Locus YLR330W, strain CHS5, stronger effect = lower value
  normalized growth: 1.01
Locus YLR342W, strain FKS1 (second series), stronger effect = lower value
  normalized growth: 1.02
Locus YLR342W, strain FKS1, stronger effect = lower value
  normalized growth: 0.532 (active)
Locus YLR357W, strain rsc2, stronger effect = lower value
  normalized growth: 0.563 (active)
Locus YLR370C, strain arc18, stronger effect = lower value
  normalized growth: 0.577 (active)
Locus YLR371W, strain rom2, stronger effect = lower value
  normalized growth: 0.986
Locus YLR384C, strain iki3, stronger effect = lower value
  normalized growth: 0.731 (active)
Locus YLR418C, strain cdc73, stronger effect = lower value
  normalized growth: 0.978
Locus YML016C, strain PPZ1, stronger effect = lower value
  normalized growth: 1.01
Locus YML032C, strain rad52, stronger effect = lower value
  normalized growth: 1.01
Locus YML120C, strain ndi1, stronger effect = lower value
  normalized growth: 0.768 (active)
Locus YML124C, strain tub3, stronger effect = lower value
  normalized growth: 0.988
Locus YMR058W, strain fet3, stronger effect = lower value
  normalized growth: 0.459 (active)
Locus YMR078C, strain ctf18, stronger effect = lower value
  normalized growth: 0.996
Locus YMR125W, strain sto1, stronger effect = lower value
  normalized growth: 0.803 (active)
Locus YMR129W, stronger effect = lower value
  normalized growth: 0.756 (active)
Locus YMR205C, strain PFK2, stronger effect = lower value
  normalized growth: 0.522 (active)
Locus YMR223W, strain ubp8, stronger effect = lower value
  normalized growth: 0.998
Locus YMR231W, strain pep5, stronger effect = lower value
  normalized growth: 0.641 (active)
Locus YMR307W, strain GAS1, stronger effect = lower value
  normalized growth: 1.07
Locus YNL067W, strain RPL9B, stronger effect = lower value
  normalized growth: 0.997
Locus YNL071W, strain lat1, stronger effect = lower value
  normalized growth: 0.748 (active)
Locus YNL128W, strain TEP1, stronger effect = lower value
  normalized growth: 1.01
Locus YNL153C, strain GIM3, stronger effect = lower value
  normalized growth: 0.998
Locus YNL209W, strain ssb2, stronger effect = lower value
  normalized growth: 0.29 (active)
Locus YNL233W, strain BNI4, stronger effect = lower value
  normalized growth: 1.01
Locus YNL248C, strain rpa49, stronger effect = lower value
  normalized growth: 0.66 (active)
Locus YNL250W, strain rad50, stronger effect = lower value
  normalized growth: 0.998
Locus YNL271C, strain bni1, stronger effect = lower value
  normalized growth: 0.994
Locus YNL298W, strain CLA4, stronger effect = lower value
  normalized growth: 0.994
Locus YNL307C, strain MCK1, stronger effect = lower value
  normalized growth: 0.994
Locus YNL322C, strain KRE1 (second series), stronger effect = lower value
  normalized growth: 0.812 (active)
Locus YNR049C, strain mso1, stronger effect = lower value
  normalized growth: 0.785 (active)
Locus YNR052C, strain pop2, stronger effect = lower value
  normalized growth: 0.993
Locus YOL012C, strain htz1
  normalized growth: 0.902
Locus YOL147C, strain pex11, stronger effect = lower value
  normalized growth: 0.998
Locus YOR001W, strain rrp6, stronger effect = lower value
  normalized growth: 0.683 (active)
Locus YOR061W, strain CKA2, stronger effect = lower value
  normalized growth: 1.02
Locus YOR069W, strain VPS5, stronger effect = lower value
  normalized growth: 1.01
Locus YOR070C, strain gyp1, stronger effect = lower value
  normalized growth: 0.71 (active)
Locus YOR080W, strain dia2, stronger effect = lower value
  normalized growth: 0.759 (active)
Locus YOR083W, strain WHI5, stronger effect = lower value
  normalized growth: 0.57 (active)
Locus YOR106W, strain vam3, stronger effect = lower value
  normalized growth: 0.307 (active)
Locus YOR136W, strain idh2, stronger effect = lower value
  normalized growth: 1.02
Locus YOR144C, strain elg1, stronger effect = lower value
  normalized growth: 0.991
Locus YOR184W, strain ser1, stronger effect = lower value
  normalized growth: 0.995
Locus YOR265W, strain rbl2, stronger effect = lower value
  normalized growth: 0.683 (active)
Locus YOR270C, strain vph1, stronger effect = lower value
  normalized growth: 0.387 (active)
Locus YOR290C, strain snf2, stronger effect = lower value
  normalized growth: 0.578 (active)
Locus YOR316C, strain cot1, stronger effect = lower value
  normalized growth: 0.996
Locus YPL051W, strain arl3, stronger effect = lower value
  normalized growth: 0.416 (active)
Locus YPL078C, strain atp4, stronger effect = lower value
  normalized growth: 0.76 (active)
Locus YPL106C, strain sse1, stronger effect = lower value
  normalized growth: 0.536 (active)
Locus YPL240C, strain hsp82, stronger effect = lower value
  normalized growth: 0.74 (active)
Locus YPL241C, strain CIN2, stronger effect = lower value
  normalized growth: 1.01
Locus YPR119W, strain clb2, stronger effect = lower value
  normalized growth: 0.989
Locus YPR141C, strain kar3, stronger effect = lower value
  normalized growth: 0.991
Locus YPR163C, strain tif3, stronger effect = lower value
  normalized growth: 1.01
Locus YPR167C, strain met16, stronger effect = lower value
  normalized growth: 0.989
Strain wtn01, stronger effect = lower value
  normalized growth: 1.01

From PubChem BioAssay AID1159580 (chemical genetic matrix, 2015)
